Test results from article PMC3218832.

Columns and labels:
Experiment in all cases: protein binding microarray; high values mean tight binding
Details in all cases: dsDNA, one strand shown
RELARELA (p65 homodimer) = RELARELA (p65 homodimer) (Homo sapiens, UniProt Q04206 1-307)
p50p50 homodimer = p50p50 homodimer (Homo sapiens, UniProt P19838 7-356)
p52p52 homodimer = target: T1, p52p52 homodimer (Homo sapiens, UniProt Q00653 4-332)
T1 sequence: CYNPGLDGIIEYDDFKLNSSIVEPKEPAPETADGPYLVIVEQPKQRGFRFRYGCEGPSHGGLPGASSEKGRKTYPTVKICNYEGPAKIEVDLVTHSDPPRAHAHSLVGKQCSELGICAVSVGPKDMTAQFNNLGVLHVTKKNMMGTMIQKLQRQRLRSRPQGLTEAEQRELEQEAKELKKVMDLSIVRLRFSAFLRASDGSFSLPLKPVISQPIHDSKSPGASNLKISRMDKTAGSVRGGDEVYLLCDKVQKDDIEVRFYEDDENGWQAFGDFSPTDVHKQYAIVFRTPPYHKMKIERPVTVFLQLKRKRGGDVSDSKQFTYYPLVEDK

[1] = target: RELA (p65) subunit of heterodimer;p50 subunit (Homo sapiens;Homo sapiens, UniProt Q04206;P19838 1-307;7-356)
[2] = target: RELA (p65) subunit of heterodimer;p52 subunit (Homo sapiens;Homo sapiens, UniProt Q04206;Q00653 1-307;4-332)
RELB subunit;p50 subunit = RELB subunit;p50 subunit (Homo sapiens;Homo sapiens, UniProt Q01201;P19838 120-401;7-356)
RELB subunit;p52 subunit = target: T2, RELB subunit;p52 subunit (Homo sapiens;Homo sapiens, UniProt Q01201;Q00653 120-401;4-332)
T2 sequence 1: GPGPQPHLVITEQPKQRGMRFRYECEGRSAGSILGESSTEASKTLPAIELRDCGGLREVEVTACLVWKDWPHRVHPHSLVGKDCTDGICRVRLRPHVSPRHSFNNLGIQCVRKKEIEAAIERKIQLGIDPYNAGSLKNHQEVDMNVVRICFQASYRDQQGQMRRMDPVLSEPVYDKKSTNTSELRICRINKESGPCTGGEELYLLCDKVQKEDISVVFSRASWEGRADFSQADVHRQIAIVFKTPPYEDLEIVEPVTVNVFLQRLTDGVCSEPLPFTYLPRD
T2 sequence 2: T1 sequence

[3] = target: C-Rel subunit;p50 subunit (Homo sapiens;Homo sapiens, UniProt Q04864;P19838 1-285;7-356)
[4] = target: T3, C-Rel subunit;p52 subunit (Homo sapiens;Homo sapiens, UniProt Q04864;Q00653 1-285;4-332)
T3 sequence 1: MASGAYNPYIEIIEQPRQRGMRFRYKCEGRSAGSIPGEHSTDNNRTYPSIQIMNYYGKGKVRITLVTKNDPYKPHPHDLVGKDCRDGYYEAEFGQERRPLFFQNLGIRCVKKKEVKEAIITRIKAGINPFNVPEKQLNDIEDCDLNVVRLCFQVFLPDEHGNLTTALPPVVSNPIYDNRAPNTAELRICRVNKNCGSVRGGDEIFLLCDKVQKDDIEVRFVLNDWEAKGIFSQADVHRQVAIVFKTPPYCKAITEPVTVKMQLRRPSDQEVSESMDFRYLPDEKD
T3 sequence 2: T1 sequence

p50p50 homodimer, sequence (P19838 7-356): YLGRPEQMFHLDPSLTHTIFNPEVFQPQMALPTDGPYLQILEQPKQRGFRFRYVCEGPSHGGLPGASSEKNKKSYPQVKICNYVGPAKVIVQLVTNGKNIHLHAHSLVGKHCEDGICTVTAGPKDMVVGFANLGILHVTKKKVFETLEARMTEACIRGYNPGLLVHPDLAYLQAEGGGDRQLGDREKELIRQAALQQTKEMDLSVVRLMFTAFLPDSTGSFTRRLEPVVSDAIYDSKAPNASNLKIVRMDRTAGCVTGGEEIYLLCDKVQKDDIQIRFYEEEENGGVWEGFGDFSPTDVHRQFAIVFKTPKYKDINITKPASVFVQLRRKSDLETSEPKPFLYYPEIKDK
RELARELA (p65 homodimer), sequence (Q04206 1-307): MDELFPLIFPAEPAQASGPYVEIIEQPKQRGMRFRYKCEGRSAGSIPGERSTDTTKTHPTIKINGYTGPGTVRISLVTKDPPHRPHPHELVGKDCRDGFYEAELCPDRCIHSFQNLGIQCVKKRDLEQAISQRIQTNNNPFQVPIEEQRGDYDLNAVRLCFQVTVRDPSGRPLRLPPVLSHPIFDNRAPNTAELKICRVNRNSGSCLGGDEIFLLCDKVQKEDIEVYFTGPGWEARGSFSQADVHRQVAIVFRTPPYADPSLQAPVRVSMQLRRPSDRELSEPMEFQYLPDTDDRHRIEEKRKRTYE
RELA (p65) subunit of heterodimer;p50 subunit, sequence (Q04206 1-307, chain 1 of 2): as the sequence (Q04206 1-307) above
RELA (p65) subunit of heterodimer;p50 subunit, sequence (P19838 7-356, chain 2 of 2): as the sequence (P19838 7-356) above

| Sequence | binding signal (RELARELA (p65 homodimer)) | binding signal (p50p50 homodimer) | binding signal (p52p52 homodimer) | binding signal [1] | binding signal [2] | binding signal (RELB subunit;p50 subunit) | binding signal (RELB subunit;p52 subunit) | binding signal [3] | binding signal [4] |
| --- | --- | --- | --- | --- | --- | --- | --- | --- | --- |
| CGGGTTACCCT | 0.242 z-score | -0.264 z-score | -0.0855 z-score | -0.112 z-score | -0.124 z-score | 0.063 z-score | -0.22 z-score | -0.0809 z-score | -0.0258 z-score |
| CGGTTTTTCCC | 3.71 z-score | 0.935 z-score | 2.66 z-score | 1.81 z-score | 1.88 z-score | 1.05 z-score | 1.78 z-score | 1.57 z-score | 2.3 z-score |
| CAGGTTGTCCT | -0.115 z-score | -0.869 z-score | -0.451 z-score | -0.774 z-score | -0.884 z-score | -0.961 z-score | -0.805 z-score | -1.05 z-score | -0.71 z-score |
| AAAAAGGTCCC | 0.243 z-score | 0.679 z-score | 0.569 z-score | 0.331 z-score | 0.184 z-score | 0.63 z-score | 0.428 z-score | 0.216 z-score | 0.157 z-score |
| AAGGGCCCCCT | -0.998 z-score | 0.884 z-score | 0.332 z-score | 0.446 z-score | 0.569 z-score | 0.703 z-score | 1.14 z-score | 0.138 z-score | 0.261 z-score |
| CGAATGTCCCC | 0.531 z-score | 1.1 z-score | 0.861 z-score | 1.09 z-score | 1.07 z-score | 1.07 z-score | 1.17 z-score | 1.01 z-score | 0.868 z-score |
| GGATGCGTCCT | 0.00389 z-score | -1.17 z-score | -0.665 z-score | -1.04 z-score | -0.853 z-score | -1.18 z-score | -0.816 z-score | -1.72 z-score | -0.907 z-score |
| CAAAAGTTCCC | 1.7 z-score | 0.79 z-score | 0.496 z-score | 0.839 z-score | 0.661 z-score | 0.674 z-score | 0.512 z-score | 0.746 z-score | 0.598 z-score |
| GGGTTACTCCC | 0.497 z-score | 0.249 z-score | 1.29 z-score | 0.568 z-score | 0.789 z-score | 0.354 z-score | 0.378 z-score | 0.398 z-score | 0.657 z-score |
| GGAAGCACCCT | -0.312 z-score | 0.509 z-score | 0.257 z-score | 0.415 z-score | 0.261 z-score | -0.129 z-score | 0.214 z-score | 0.0298 z-score | 0.224 z-score |
| CGATGACCCCT | -0.679 z-score | -0.0343 z-score | -0.125 z-score | -0.386 z-score | -0.154 z-score | -0.223 z-score | -0.0567 z-score | -0.665 z-score | -0.266 z-score |
| AGGGAGTTCCT | 0.744 z-score | 0.856 z-score | 1.12 z-score | 0.667 z-score | 0.798 z-score | 0.721 z-score | 0.659 z-score | 0.315 z-score | 0.64 z-score |
| AAAGGACTCCT | -0.688 z-score | -1.11 z-score | -0.681 z-score | -0.94 z-score | -0.976 z-score | -1.07 z-score | -0.964 z-score | -1.03 z-score | -0.758 z-score |
| GAATGCCTCCT | -0.0578 z-score | -1.27 z-score | -0.691 z-score | -0.691 z-score | -0.961 z-score | -1.06 z-score | -1.25 z-score | -1.51 z-score | -0.845 z-score |
| AGGATCACCCT | -0.477 z-score | -0.136 z-score | -0.277 z-score | -0.316 z-score | -0.525 z-score | -0.14 z-score | -0.242 z-score | -0.558 z-score | -0.421 z-score |
| AGAAGCATCCC | -0.382 z-score | -1.4 z-score | -0.607 z-score | -0.83 z-score | -0.795 z-score | -0.706 z-score | -0.776 z-score | -1.06 z-score | -0.81 z-score |
| GAATTAGTCCT | 0.155 z-score | -1.6 z-score | -0.565 z-score | -0.821 z-score | -0.862 z-score | -0.954 z-score | -0.767 z-score | -0.711 z-score | -0.848 z-score |
| AAAGGTCCCCT | -0.0302 z-score | 1.09 z-score | 0.848 z-score | 0.65 z-score | 0.742 z-score | 1.05 z-score | 0.989 z-score | 0.669 z-score | 0.512 z-score |
| GGATTTCTCCT | 0.534 z-score | -0.711 z-score | -0.416 z-score | -0.294 z-score | -0.389 z-score | -0.703 z-score | -0.78 z-score | -0.477 z-score | -0.189 z-score |
| CAGGGAGTCCT | 0.0727 z-score | 0.0337 z-score | -0.143 z-score | -0.336 z-score | -0.215 z-score | -0.201 z-score | -0.323 z-score | -0.383 z-score | -0.23 z-score |
| AGAAGTCCCCC | 0.863 z-score | 1.4 z-score | 1.58 z-score | 1.97 z-score | 1.75 z-score | 2.05 z-score | 2.01 z-score | 1.53 z-score | 1.63 z-score |
| AAAGTTGCCCC | 1 z-score | 0.606 z-score | 0.147 z-score | 0.949 z-score | 0.337 z-score | 0.677 z-score | 0.595 z-score | 1.26 z-score | 0.617 z-score |
| CGAAACCCCCT | 0.503 z-score | 1.69 z-score | 2 z-score | 2.24 z-score | 2.14 z-score | 2.22 z-score | 2.21 z-score | 1.52 z-score | 2.21 z-score |
| CAAGATCTCCT | -0.508 z-score | -1.36 z-score | -0.744 z-score | -1.11 z-score | -1.02 z-score | -1.04 z-score | -1.06 z-score | -1.49 z-score | -1.01 z-score |
| CAGAAGATCCT | -1.03 z-score | -2.16 z-score | -0.765 z-score | -1.33 z-score | -1.13 z-score | -1.3 z-score | -1.12 z-score | -1.5 z-score | -1.07 z-score |
| GAGAACTCCCC | 0.725 z-score | 1.15 z-score | 1.06 z-score | 1.34 z-score | 1.05 z-score | 1.1 z-score | 0.794 z-score | 0.916 z-score | 0.92 z-score |
| AAAGTTACCCT | -0.188 z-score | 0.663 z-score | 0.376 z-score | 0.371 z-score | 0.376 z-score | 0.557 z-score | 0.191 z-score | 0.279 z-score | 0.216 z-score |
| GAGAGTATCCC | -0.187 z-score | -0.91 z-score | -0.43 z-score | -0.602 z-score | -0.673 z-score | -0.546 z-score | -0.687 z-score | -0.656 z-score | -0.641 z-score |
| AGGTTCGCCCT | -0.645 z-score | -1.28 z-score | -0.726 z-score | -0.876 z-score | -0.838 z-score | -0.727 z-score | -0.728 z-score | -1.03 z-score | -0.838 z-score |
| CAGGTCGCCCC | -0.367 z-score | -0.385 z-score | -0.232 z-score | -0.268 z-score | -0.328 z-score | -0.18 z-score | -0.126 z-score | 0.016 z-score | -0.13 z-score |
